The text below walks through data of PubChem BioAssay (NCATS).

Each structure is given as a SMILES string. Where “and” joins values, the source holds several entries; their conditions need not be identical. Equal entries are not always repeated. Inconclusive results are not listed. Unmarked numbers belong to inactive results. Calls of active or inactive are those of the source. The call rests on the fitted dose curve; in most records, active means well fitted inhibition curve with a large enough effect; inconclusive means small, poorly fitted or top-dose-only effect; inactive means flat fitted curve, though single readings scatter. Where a SMILES comes first, the peptide text is derived from it. Bridges are numbered along the chain shown (N, C = ends). [ ]: non-standard residue; d: D form. Orn = NCCC[C@H](N)C(=O)O; Mpa = O=C(O)CCS
On the % scale 0 is the no-effect control and ±100 the full control effect; potency means the concentration at half of the fitted maximal effect.

This experiment relates to KB-3-1. The experiment is described as follows: Cytotoxic Profiling of Annotated Libraries Using Quantitative High-Throughput Screening (AID 1296008). Further: nearly all actives have a fitted effect of over 60% in size. The settings on record: Five cell lines viability, CellTiter-Glo ATP luminescence, 48-72 h; max response: active compounds read low. A digest of the protocol: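 Cells exposed to compounds for 48 or 72 hr at 37 degrees Celsius. Viability read as ATP-coupled luminescence with CellTiter-Glo after 10 min at room temperature.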
Take `O=c1[nH]cnc2[nH]cc(CN3CCCCC3)c12`: the max response is -7.83%.
Regarding `CC(=O)O[C@H]1CC[C@@]2(C)C(=CC[C@H]3[C@@H]4CC[C@H](C(C)=O)[C@@]4(C)CC[C@@H]32)C1`, the max response is 2.35%.
As for `C/C(=C(/CCO)SSCC1CCCO1)N(C=O)Cc1cnc(C)nc1N` (centres undefined), the max response was -15.4% and -10.3%.
With `CN1CCN(CCCN2c3ccccc3Sc3ccccc32)CC1`, the max response was -4.85%.
The same measure, in the same setting: the value for `CS(=O)(=O)Nc1cc2occ(NC=O)c(=O)c2cc1Oc1ccccc1` was 1.81%.
On to `CO[C@H]1C[C@H](O[C@H]2[C@H](C)O[C@@H](O[C@@H]3/C(C)=C/C[C@@H]4C[C@@H](C[C@]5(C=C[C@H](C)[C@@H](C6CCCCC6)O5)O4)OC(=O)[C@@H]4C=C(C)[C@@H](O)[C@H]5OC/C(=C\C=C\[C@@H]3C)[C@]54O)C[C@@H]2OC)O[C@@H](C)[C@@H]1O`, for which the Potency is 20.6 µM (active).
On to `NCCC[C@H](N)C(=O)O`, for which the max response is -6.2%.
Still for that read-out and setting: the value for `CCOc1ccc(C[C@H]2NC(=O)CCSSC[C@@H](C(=O)N3CCC[C@H]3C(=O)N[C@@H](CCCN)C(=O)NCC(N)=O)NC(=O)[C@H](CC(N)=O)NC(=O)[C@H]([C@@H](C)O)NC(=O)[C@H]([C@@H](C)CC)NC2=O)cc1` ([Mpa][dY](Et)ITNCP[Orn]G-NH2; disulfide 1-6) was -2.06%.
Take `CCCN(CC)C(CC)C(=O)Nc1c(C)cccc1C` (centres undefined): the max response is -6.86%.
